Reference: PMC5540273 (PLoS ONE, 2017)

These compounds were tested on p38-delta. Settings: concentration: 1 μM, replicates: in singlicate; n = 1.
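Note: KINOMEscan kinase panel screen.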

| SMILES | %Inh [%] |
| --- | --- |
| COc1cc(Nc2nccc(N3CCC(NC(=O)Nc4cc(C)ccc4C)C3)n2)cc(OC)c1OC (centres unmarked) [GSK1379762] | 32 |
| COc1ccc(CNC(=O)NC2CCN(c3ccnc(Nc4cc(OC)c(OC)c(OC)c4)n3)C2)cc1 (centres unmarked) [GSK1379748] | 26 |
| O=S(=O)(c1ccc(-c2ccnc3[nH]ccc23)cc1)N1CCCC1 [GSK846226] | 11 |
| Cc1cccc(-c2nc(Nc3cccc(C(N)=O)c3)c3ccccc3n2)n1 [GW876019] | 16 |
| O=C(Nc1n[nH]c2cc(-c3cccc(F)c3F)ccc12)C1CC1 [SB-733894] | 0 |
| O=C(Nc1ccc2c(c1)OCO2)NC1CCN(c2ccnc(Nc3ccc(F)cc3)n2)C1 (centres unmarked) [GSK1379724] | 37 |
| COc1ccc2nc(-c3cccc(C)n3)nc(Nc3ccncc3)c2c1 [GSK204919] | 12 |
| Cc1ccc(-c2cc(-c3c[nH]nc3-c3ccccn3)ccn2)cc1 [GW684088] | 25 |
| COc1ccccc1CNC(=O)c1cc(C(=O)c2ccccc2C)c[nH]1 [GSK364507] | 39 |
| O=c1cc(N2CCOCC2)nc2n(Cc3cccc(Cl)c3Cl)ccn12 [GSK2286295] | 40 |
| CCCc1ccc(S(=O)(=O)NC2CCN(c3ccnc(Nc4ccc(F)cc4)n3)C2)cc1 (centres unmarked) [GSK1379715] | 29 |
| Cc1cccc(-c2nc(Nc3ccncc3)c3ccccc3n2)n1 [GW855857] | 0 |
| COc1cc2ncnc(Nc3ccc4nc(-c5ccccc5)[nH]c4c3)c2cc1OC.Cl [GW282450] | 36 |
| COc1ccccc1-c1ccc2c(NC(=O)C3CC3)n[nH]c2n1 [SB-711239] | 6 |
| Cl.O=C(Nc1cccc(-c2nn3ncccc3c2-c2ccnc(Nc3cccnc3)n2)c1)c1c(F)cccc1F [GSK312879] | 24 |
| Nc1nc(-c2nccs2)c(-c2ccnc3ccccc23)s1 [GW693542] | 22 |
| CN(C)CCN(C)C(=O)c1cc(-c2ccncc2)c(-c2ccc(Cl)c(O)c2)o1.Cl.Cl [SB-710397] | 51 |

| SMILES | %Inh [%] |
| --- | --- |
| Nc1ncnc2[nH]c(-c3ccccc3)nc12 [AH5015] | 6 |
| Cc1ccc(C(=O)Nc2ccc(Nc3ccnc4cc(-c5ccccn5)ccc34)cc2O)cc1.Cl [GW440146] | 42 |
| Cc1ccc(NC(=O)Nc2cccc(Cl)c2)cc1-c1ccc(C(=O)Nc2ccncc2)cc1 [GSK1398468] | 37 |
| Fc1cccc(COc2nnc(-c3ccc4c(c3)CCO4)o2)c1 | 4 |
| COc1cccc(-c2cc(-c3c[nH]nc3-c3ccccn3)ccn2)c1 [GW680338] | 20 |
| COc1cc2ncn(-c3cc(OCC4CCCO4)c(C(N)=O)s3)c2cc1OC (centres unmarked) [GSK204607] | 37 |
| CS(=O)(=O)c1ccc(-c2c(-c3ncn[nH]3)sc(N3CCOCC3)c2C#N)cc1 | 34 |
| Cl.NC(=O)c1cccc(Nc2nccc(Nc3ccc(Oc4cccc(Cl)c4)c(Cl)c3)n2)c1 [GW659008] | 38 |
| Cc1cccc(-c2cc(Nc3ccncc3)c3ccccc3n2)n1 [GSK223675] | 42 |
| CC1=C(C(=O)Nc2cc3cn[nH]c3cc2F)C(c2ccc(C(F)(F)F)cc2)CC(=O)N1 (centres unmarked) [GSK429286] | 21 |
| Cc1nnc(-c2ccc3occ(-c4ccc(S(C)=O)cc4)c3c2)[nH]1 (centres unmarked) | 3 |
| Cc1c(Cn2ccn3c(=O)cc(N4CCOCC4)nc23)cccc1C(F)(F)F [GSK2289044] | 12 |
| CC(C)(C)c1ccc(C(=O)Nc2cn3cc(-c4cccnc4)ccc3n2)cc1 | 46 |
| O=C(Nc1n[nH]c2nc(-c3nccs3)c(Br)cc12)C1CC1 [SB-742251] | 20 |
| Cc1csc(-c2nc(Nc3ccncc3)c3ccccc3n2)n1 [GW869640] | 0 |
| C[C@@H]1CCCCN1c1cc(-c2ccc3c(N)n[nH]c3c2)nc(N)n1 [GSK2258759] | 26 |
| Cc1cc(NCC(c2ccccc2)c2ccccc2)nc(NCc2ccc(C(F)(F)F)cc2)n1 [GW497681] | 45 |

The compounds below were run on T1, p38-gamma. Settings: concentration: 1 μM, replicates: in singlicate; n = 1.
T1 construct: gene MAPK12

| SMILES | %Inh [%] |
| --- | --- |
| COc1cc(Nc2nccc(N3CCC(NC(=O)Nc4cc(C)ccc4C)C3)n2)cc(OC)c1OC (centres unmarked) [GSK1379762] | 24 |
| COc1ccc(CNC(=O)NC2CCN(c3ccnc(Nc4cc(OC)c(OC)c(OC)c4)n3)C2)cc1 (centres unmarked) [GSK1379748] | 0 |
| O=S(=O)(c1ccc(-c2ccnc3[nH]ccc23)cc1)N1CCCC1 [GSK846226] | 6 |
| Cc1cccc(-c2nc(Nc3cccc(C(N)=O)c3)c3ccccc3n2)n1 [GW876019] | 58 |
| O=C(Nc1n[nH]c2cc(-c3cccc(F)c3F)ccc12)C1CC1 [SB-733894] | 24 |
| O=C(Nc1ccc2c(c1)OCO2)NC1CCN(c2ccnc(Nc3ccc(F)cc3)n2)C1 (centres unmarked) [GSK1379724] | 0 |
| COc1ccc2nc(-c3cccc(C)n3)nc(Nc3ccncc3)c2c1 [GSK204919] | 0 |
| Cc1ccc(-c2cc(-c3c[nH]nc3-c3ccccn3)ccn2)cc1 [GW684088] | 11 |
| COc1ccccc1CNC(=O)c1cc(C(=O)c2ccccc2C)c[nH]1 [GSK364507] | 0 |
| O=c1cc(N2CCOCC2)nc2n(Cc3cccc(Cl)c3Cl)ccn12 [GSK2286295] | 27 |
| CCCc1ccc(S(=O)(=O)NC2CCN(c3ccnc(Nc4ccc(F)cc4)n3)C2)cc1 (centres unmarked) [GSK1379715] | 0 |
| Cc1cccc(-c2nc(Nc3ccncc3)c3ccccc3n2)n1 [GW855857] | 24 |
| COc1cc2ncnc(Nc3ccc4nc(-c5ccccc5)[nH]c4c3)c2cc1OC.Cl [GW282450] | 0 |
| COc1ccccc1-c1ccc2c(NC(=O)C3CC3)n[nH]c2n1 [SB-711239] | 2 |
| Cl.O=C(Nc1cccc(-c2nn3ncccc3c2-c2ccnc(Nc3cccnc3)n2)c1)c1c(F)cccc1F [GSK312879] | 0 |
| Nc1nc(-c2nccs2)c(-c2ccnc3ccccc23)s1 [GW693542] | 30 |
| CN(C)CCN(C)C(=O)c1cc(-c2ccncc2)c(-c2ccc(Cl)c(O)c2)o1.Cl.Cl [SB-710397] | 29 |

| SMILES | %Inh [%] |
| --- | --- |
| Nc1ncnc2[nH]c(-c3ccccc3)nc12 [AH5015] | 0 |
| Cc1ccc(C(=O)Nc2ccc(Nc3ccnc4cc(-c5ccccn5)ccc34)cc2O)cc1.Cl [GW440146] | 11 |
| Cc1ccc(NC(=O)Nc2cccc(Cl)c2)cc1-c1ccc(C(=O)Nc2ccncc2)cc1 [GSK1398468] | 0 |
| Fc1cccc(COc2nnc(-c3ccc4c(c3)CCO4)o2)c1 | 0 |
| COc1cccc(-c2cc(-c3c[nH]nc3-c3ccccn3)ccn2)c1 [GW680338] | 0 |
| COc1cc2ncn(-c3cc(OCC4CCCO4)c(C(N)=O)s3)c2cc1OC (centres unmarked) [GSK204607] | 0 |
| CS(=O)(=O)c1ccc(-c2c(-c3ncn[nH]3)sc(N3CCOCC3)c2C#N)cc1 | 33 |
| Cl.NC(=O)c1cccc(Nc2nccc(Nc3ccc(Oc4cccc(Cl)c4)c(Cl)c3)n2)c1 [GW659008] | 0 |
| Cc1cccc(-c2cc(Nc3ccncc3)c3ccccc3n2)n1 [GSK223675] | 22 |
| CC1=C(C(=O)Nc2cc3cn[nH]c3cc2F)C(c2ccc(C(F)(F)F)cc2)CC(=O)N1 (centres unmarked) [GSK429286] | 0 |
| Cc1nnc(-c2ccc3occ(-c4ccc(S(C)=O)cc4)c3c2)[nH]1 (centres unmarked) | 9 |
| Cc1c(Cn2ccn3c(=O)cc(N4CCOCC4)nc23)cccc1C(F)(F)F [GSK2289044] | 12 |
| CC(C)(C)c1ccc(C(=O)Nc2cn3cc(-c4cccnc4)ccc3n2)cc1 | 21 |
| O=C(Nc1n[nH]c2nc(-c3nccs3)c(Br)cc12)C1CC1 [SB-742251] | 0 |
| Cc1csc(-c2nc(Nc3ccncc3)c3ccccc3n2)n1 [GW869640] | 39 |
| C[C@@H]1CCCCN1c1cc(-c2ccc3c(N)n[nH]c3c2)nc(N)n1 [GSK2258759] | 0 |
| Cc1cc(NCC(c2ccccc2)c2ccccc2)nc(NCc2ccc(C(F)(F)F)cc2)n1 [GW497681] | 0 |
